Hits are enriched below; roughly 3.8% of the tested compounds scored in any of these assays.
NALP3 yeast inh: NALP3 inflammasome inhibitors in reconstituted yeast, primary screen, luminescence, uHTS; 330,000 compounds, 0.39% hits; inhibition, % at 10 µM; Yeast reconstituted NLRP3/ASC/caspase-1, beta-gal luminescence, 24 h;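 active means inhibition of 50% or more; inactive means inhibition below 50%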
TIM10 inh: growth inhibitors of isogenic TIM10 control yeast, primary screen, counter-screen for tim10-1 yeast inhibitor project, luminescence, uHTS | 330,000 compounds, 1.4% hits | inhibition, % at 10 µM | S. cerevisiae TIM10 strain growth, BacTiter-Glo luminescence, 24 h | AID 463195, 2010;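 active means inhibition of 40% or more at the single tested concentration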;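 further: wild-type TIM10 isogenic control strain grown at permissive 25 °C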
tim10-1 inh: growth inhibitors of tim10-1 mutant yeast, primary screen, luminescence, uHTS; S. cerevisiae tim10-1 ts strain growth, BacTiter-Glo, 24 h; inhibition, % at 20 µM; 330,000 compounds, 2.2% hits; AID 463190, 2010;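 active means inhibition of at least 40%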;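 further: mutant grown at 25 °C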
CR mimetic SO: reduction of superoxide in aged yeast, primary screen, HTS | AID 2690, 2010 | superoxide response (% of plate mean), % at 10 µM | 330,000 compounds, 0.18% hits | S. cerevisiae aged cells, superoxide DHE fluorescence; hits give low values;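 active means superoxide response under a set limit, about three screen SD below normal, cut at about 65% in these data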;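 further: yeast aged for seven days with compound at 30 °C before DHE staining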
tim23-1 inh: growth inhibitors of tim23-1 mutant yeast, primary screen, luminescence, uHTS. AID 463212, 2010. 330,000 compounds, 1.3% hits. S. cerevisiae tim23-1 growth, BacTiter-Glo luminescence, 24 h. inhibition, % at 20 µM;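 active means growth inhibition of the mutant yeast at or above 50%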;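 further: temperature-sensitive mutant grown at 25 °C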
tim10-1 confirm: growth inhibitors of tim10-1 mutant yeast, confirmation, single concentration, luminescence, S. cerevisiae | shares compounds with tim10-1 inh | S. cerevisiae tim10-1 ts strain growth, BacTiter-Glo, 24 h | inhibition, % at 20 µM | 7,400 compounds, 56% hits | AID 463213, 2010;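 active means inhibition of yeast growth at or above a set limit in either of two repeat tests at 20 µM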;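 further: tim10-1 mutant grown at permissive 25 °C to find synthetic lethal compounds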
Each line names hits and unclear results; the compound was inactive in the other large screens (follow-up assays come after a bar, where shown).

C/C(=N\Nc1nc(C)cc(-c2ccccc2)n1)c1ccccc1	none
COC(=O)c1cn(C(=O)c2ccc(OC)cc2)c2ccccc12	tim10-1 inh 42 | tim10-1 confirm inactive
CN1/C(=C\C(=O)Nc2ccc(Br)cc2)C(C)(C)c2ccccc21	tim10-1 inh 45.5 | tim10-1 confirm 53.6
CC(=O)c1sc(NC(=O)Cc2c(F)cccc2Cl)nc1C	none
Cc1ccc(NC(=O)Cn2ccc([N+](=O)[O-])n2)cc1C	none
Cc1c(C(=O)Nc2ccccc2-c2ccccc2)cccc1[N+](=O)[O-]	tim10-1 inh 42 | tim10-1 confirm inactive
CCCc1cc(C(=O)Cc2ccc(C(=O)OCC)o2)c(O)cc1O	tim10-1 inh 45.1 | tim10-1 confirm inactive
Cc1c(OCC(=O)NCCCN2CCOCC2)ccc2c3c(c(=O)oc12)CCC3	tim10-1 inh 48.5 | tim10-1 confirm inactive
CN1CCN(C(=S)NC(=O)/C=C/c2cccs2)CC1	none
CCOC(=O)N1CCC(NC(=O)c2ccc3c(c2)N=C(CC)c2ccccc2S3)CC1	tim10-1 inh 44.9 | tim10-1 confirm inactive
CC(C)(C)c1ccccc1NC(=S)NC1CCCC1	none
CCCCCCN1C=C/C(=C\C=C(C#N)C#N)c2ccccc21	tim10-1 inh 49 | tim10-1 confirm inactive
O=[N+]([O-])/C(C(Cl)=C(Cl)Cl)=C(\Sc1ccccc1)N1CCCCC1	tim10-1 inh 44 | tim10-1 confirm 35
COc1ccc(/C=C/C(=O)c2ccccc2)cc1Cn1nnc2ccccc21	tim10-1 inh 59 | tim10-1 confirm 45
C=CCOC(=O)/C(=C\c1ccccc1)NC(=O)c1ccc(C)cc1	tim10-1 inh 40 | tim10-1 confirm inactive
N#C/C(=C/c1ccc(N2CCCCCC2)o1)c1ccc(Cl)cc1	tim10-1 inh 46.6 | tim10-1 confirm inactive
CCc1nc(Nc2ccccc2OC)c2oc3ccccc3c2n1	tim10-1 inh 42.1 | tim10-1 confirm inactive
O=C(CCc1nnc2n(Cc3ccccc3Cl)c(=O)c3ccccc3n12)NCCCN1CCOCC1	none
Cc1ccc(C)c(N=Nc2ccc(O)c3ncccc23)c1	none
Cc1cc(C)c(S(=O)(=O)N2CCN(C(=O)C3COc4ccccc4O3)CC2)c(C)c1 (stereo unspecified)	tim10-1 inh 40 | tim10-1 confirm inactive
Cc1cc(C(=O)c2cnc(/N=C/N(C)C)s2)cc(C)c1O	none
COc1cccc(C(=O)NNC2OC(CO)C(O)C2O)c1 (stereo unspecified)	none
O=C(NNC(=S)Nc1cccc(C(F)(F)F)c1)c1ccc(Cl)cc1Cl	tim10-1 inh 52 | tim10-1 confirm 46
COc1ccc(N2CCN(C(=O)CCCN3C(=O)c4cccc5cccc(c45)C3=O)CC2)cc1	tim10-1 inh 49 | tim10-1 confirm inactive
COc1ccc(-c2cc(C)no2)cc1S(=O)(=O)N(C)c1ccc(C)cc1	tim10-1 inh 44.8 | tim10-1 confirm inactive
C/C(=N/Nc1nc(C)cc(-c2ccccc2)n1)c1ccco1	tim10-1 inh 41 | tim10-1 confirm inactive
O=C(/C=C/c1ccco1)NC(=S)Nc1cc(C(F)(F)F)ccc1N1CCOCC1	none
N#CCCN(C(=O)COC(=O)COc1ccccc1Cc1ccccc1)c1ccccc1	none
Cc1ccc(Oc2ccc(Cl)cc2N)cc1	none
Cc1cccc(-n2ncc3c(=O)[nH]c(SCC(=O)N4CC(=O)Nc5ccccc54)nc32)c1	none
O=C(Nc1ccccc1C(=O)NCc1ccccc1)C1=CSCCO1	none
Cc1cccc(N2CCN(C(=O)c3ccc4nc(N5CCCCC5)sc4c3)CC2)c1C	none
COc1ccc(N(CCC#N)C(=O)/C(C#N)=C/c2cccs2)cc1	none
O=C(c1cc2ccccc2cc1O)N1CCN(c2cccc(Cl)c2)CC1	tim10-1 inh 47 | tim10-1 confirm 30
O=[N+]([O-])c1cc(/C=N/O)ccc1SCc1ccccc1Cl	tim10-1 inh 47 | tim10-1 confirm inactive
CCCc1ccc2oc(C(=O)N(Cc3nccn3C)C(C)C)c(C)c2c1	tim10-1 inh 43 | tim10-1 confirm inactive
Cc1cc(C(F)(F)F)n(-c2nc(C(=O)N/N=C/c3ccc(F)cc3)cs2)n1	tim10-1 inh 42 | tim10-1 confirm inactive
CC(=O)Nc1ccc(C(=O)OCc2ccc(F)cc2)cc1	tim10-1 inh 42 | tim10-1 confirm inactive
CCc1ccc(NC(=O)CCn2nc(C)c(S(=O)(=O)N3CCCCC3)c2C)cc1	none
COc1cc(C(=O)NCc2nnc(SCC(=O)NCc3ccco3)o2)cc(OC)c1OC	none
Cn1cccc1/C=C1\CCC/C(=C\c2cccn2C)C1=O	tim10-1 inh 49.8 | tim10-1 confirm inactive
Cc1onc(-c2ccccc2)c1C(=O)Nc1sc2c(c1C(N)=O)CCC2	tim10-1 inh 47 | tim10-1 confirm inactive
Cc1ccccc1N1CCN(S(=O)(=O)c2nnc(NC(=O)c3ccco3)s2)CC1	tim10-1 inh 46 | tim10-1 confirm inactive
CCCOc1ccccc1/C=C1\SC(N2CCCCC2)=NC1=O	tim10-1 inh 42.0 | tim10-1 confirm 33.3
O=C(c1nc2ccccc2s1)N1CCN(c2ccccn2)CC1	tim10-1 inh 45 | tim10-1 confirm inactive
O=S(=O)(NC1CC2CCC1C2)c1ccc2c(c1)OCCO2 (stereo unspecified)	none
COc1ccc(CNCC(O)COc2cccc3c2OC(C)(C)C3)cc1 (stereo unspecified)	none
Cc1ccc(NC(=O)CNc2cc(S(=O)(=O)N3CCOCC3)ccc2N2CCOCC2)cc1S(=O)(=O)N(C)C	none
Cn1cc(CN2CCCC(C(=O)c3nccn3C)C2)c(-c2cccc(Cl)c2)n1 (stereo unspecified)	none
COc1ccc(CCNC(=O)CSc2nc(O)c(C(C)C)c(=O)[nH]2)cc1OC	none
CCOC(=O)/C(=C\c1ccccc1)NC(=O)c1ccccc1	none
CCCN1CCC(NCc2cn(C)nc2-c2ccc(Oc3ccccc3)cc2)CC1	none
CCn1c2ccccc2c2cc(NC(=O)COC(=O)c3cc(S(N)(=O)=O)c(Cl)cc3Cl)ccc21	none
COc1ccc(OC)c2nc(-c3ccc4c(c3)OCO4)ccc12	tim10-1 inh 41 | tim10-1 confirm 34
COc1cccc(-n2c(SCC(N)=O)nnc2-c2c[nH]c3ccccc23)c1	none
COc1ccc(-c2nn(-c3ccccc3)cc2C(N)=O)cc1OC	none
Brc1ccc(-c2cn3cccnc3n2)cc1	none
Cc1ccc(OCCNc2cc(N3CCN(CCO)CC3)ccc2[N+](=O)[O-])cc1C	tim10-1 inh 43.2 | tim10-1 confirm inactive
O=C(CC1C(=O)NCCN1C(=O)Nc1ccc(F)cc1F)Nc1cc(Cl)ccc1Cl (stereo unspecified)	none
Cc1noc(/C=C/c2ccccc2F)c1S(=O)(=O)N1CCC(C(=O)N2CCN(C)CC2)CC1	tim10-1 inh 40.0 | tim10-1 confirm inactive
Cc1ccc(CNC(=O)COC(=O)c2nc(-c3ccccc3)oc2C)cc1	none

Source: PubChem
